Source: article PMC11995724, “Antibiotic target discovery by integrated phenotypic and activity-based profiling of electrophilic fragments” (Cell chemical biology, 2025)
Screen size: about 3,200 compounds; about 75 (2%) showed an effect of 50% or more. Shown is part of a subset that was picked to be rich in strong results.

Tested on: T1, S. aureus MSSA476
T1 construct: MSSA476
Parameters: species or system S. aureus MSSA476 (TSB) or V. cholerae SAD30 (LB); 384-well bacterial growth screen at 25 uM, OD600 relative to DMSO control
Conditions: relative growth, OD600, TSB; 25 µM; inhibitor

Compound | % of control remaining [%]
O=C(CCl)N1CCCSc2ccccc21 [4-E16, 2-chloro-1-(2,3,4,5-tetrahydro-1,5-benzothiazepin-5-yl)ethan-1-one] | 116.627
COc1ccc(-c2csc(NC(=O)CCl)n2)c(O)c1 [4-A11, 2-chloro-N-[4-(2-hydroxy-4-methoxyphenyl)-1,3-thiazol-2-yl]acetamide] | 1.1434
COC(=O)c1cccc(C(=O)CCl)c1 [10-I11, methyl 3-(2-chloroacetyl)benzoate] | 61.5625
CC(Cl)C(=O)NC(c1ccc(F)cc1)c1cnn(C)c1 (centres unmarked) [7-C19, 2-chloro-N-[(4-fluorophenyl)(1-methyl-1H-pyrazol-4-yl)methyl]propanamide] | 93.2496
O=C1C=CC(=O)N1c1ccc(OC(F)(F)F)cc1 [10-J19, 1-[4-(trifluoromethoxy)phenyl]-2,5-dihydro-1H-pyrrole-2,5-dione] | 5.9375
O=C(CCl)N(Cc1ccc(F)cc1)C1CCCCC1 [4-I13, 2-chloro-N-cyclohexyl-N-[(4-fluorophenyl)methyl]acetamide] | 87.6608
CC(C)NC(=O)C(C#N)=Cc1cccc2ccccc12 [8-P06, 2-cyano-3-(naphthalen-1-yl)-N-(propan-2-yl)prop-2-enamide] | 127.801
COc1ccc(-c2csc(NC(=O)CCl)n2)cc1 [4-N06, 2-chloro-N-[4-(4-methoxyphenyl)-1,3-thiazol-2-yl]acetamide] | 111.291
CCOc1ccc(C(=O)C(C)Cl)cc1 (centres unmarked) [10-G06, 2-chloro-1-(4-ethoxyphenyl)propan-1-one] | 80.3125
CCCC(=O)Nc1ccc(C(=O)C(C)Cl)cc1 (centres unmarked) [10-O06, N-[4-(2-chloropropanoyl)phenyl]butanamide] | 121.875
Cc1ccc(C=C(C#N)C(=O)Nc2nccs2)s1 [8-P13, 2-cyano-3-(5-methylthiophen-2-yl)-N-(1,3-thiazol-2-yl)prop-2-enamide] | 93.61
N#CC(=Cc1cc(F)ccc1F)C(=O)Nc1cc(Cl)ccc1Cl [8-A12, 2-cyano-N-(2,5-dichlorophenyl)-3-(2,5-difluorophenyl)prop-2-enamide] | 131.12
O=C(CCl)c1ccc(F)c(F)c1 [10-L13, 2-chloro-1-(3,4-difluorophenyl)ethan-1-one] | 110.313
CC(Cl)C(=O)N[C@@H]1CCc2c(C#N)cccc21 (stereo partly drawn) [6-P14, 2-chloro-N-[(1R)-4-cyano-2,3-dihydro-1H-inden-1-yl]propanamide] | 122.927
O=C(CCl)c1sccc1Cl [10-K11, 2-chloro-1-(3-chlorothiophen-2-yl)ethan-1-one] | 10.3125
CCCCNC(=O)C(C#N)=Cc1cccc(Cl)c1Cl [9-H11, N-butyl-2-cyano-3-(2,3-dichlorophenyl)prop-2-enamide] | 71.0112
C=CC(=O)NCc1oc(CC)nc1C [3-P15, N-[(2-ethyl-4-methyl-1,3-oxazol-5-yl)methyl]prop-2-enamide] | 86.7218
Cc1ccc(-n2c(C)cc(C(=O)CCl)c2C)cc1F [10-C06, 2-chloro-1-[1-(3-fluoro-4-methylphenyl)-2,5-dimethyl-1H-pyrrol-3-yl]ethan-1-one] | -0.3125
COc1ccc(C2=NN(C(=O)CCl)C(c3cccc(C)c3)C2)cc1 (centres unmarked) [4-G20, 2-chloro-1-[3-(4-methoxyphenyl)-5-(3-methylphenyl)-4,5-dihydro-1H-pyrazol-1-yl]ethan-1-one] | 10.2906
N#CC(=Cc1ccc2c(c1)OCO2)C(=O)NCc1ccccc1 [8-A09, 3-(1,3-dioxaindan-5-yl)-N-benzyl-2-cyanoprop-2-enamide] | 113.527
N#Cc1c(NC(=O)CCl)oc(-c2ccco2)c1-c1ccco1 [5-D10, 2-chloro-N-[4'-cyano-2'-(furan-2-yl)-[2,3'-bifuran]-5'-yl]acetamide] | 66.6667
C=CC(=O)Nc1ccc(C(=O)NC2CCN(S(C)(=O)=O)CC2)cc1 [2-M21, N-(1-methanesulfonylpiperidin-4-yl)-4-(prop-2-enamido)benzamide] | 120.801
C=CC(=O)Nc1cc(NC(=O)C2CCC2)ccc1F [2-E10, N-[4-fluoro-3-(prop-2-enamido)phenyl]cyclobutanecarboxamide] | 111.749
Cc1cc(CN(C(=O)CCl)c2csnc2C)cs1 [5-C12, 2-chloro-N-(3-methyl-1,2-thiazol-4-yl)-N-[(5-methylthiophen-3-yl)methyl]acetamide] | 105.282
Cc1ccc(C=C(C#N)C(=O)NC2CCCCC2)cc1C [8-G10, 2-cyano-N-cyclohexyl-3-(3,4-dimethylphenyl)prop-2-enamide] | 108.216
C=CC(=O)N(C)Cc1cn(C)nc1C(C)C [3-F15, N-methyl-N-{[1-methyl-3-(propan-2-yl)-1H-pyrazol-4-yl]methyl}prop-2-enamide] | 119.808
CC(Cl)C(=O)C=C1N(C)c2ccccc2C1(C)C (centres unmarked) [10-J22, 3-chloro-1-(1,3,3-trimethyl-2,3-dihydro-1H-indol-2-ylidene)butan-2-one] | 134.063
CS(=O)(=O)N1CCc2cc(C(=O)CCl)ccc21 [10-B19, 2-chloro-1-(1-methanesulfonyl-2,3-dihydro-1H-indol-5-yl)ethan-1-one] | 0.3125
CCn1ccc(CN(C)C(=O)CCl)n1 [5-K06, 2-chloro-N-[(1-ethyl-1H-pyrazol-3-yl)methyl]-N-methylacetamide] | 77.5956
